In all, about 310,000 compounds went through this assay and about 14,000 (4.5%) showed an effect of 50% or more. Effects have a minus sign here. Only a selection was taken, and strong results are over-represented in it overall.
target: human ether-à-go-go-related gene (hERG) potassium channel (human, UniProt Q12809); experiment: primary screen, population patch clamp on CHO cells stably expressing hERG; higher = less effect of the substance
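Also: peak tail current of the secondary pulse compared with the same well before compound.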

Sequence of human ether-à-go-go-related gene (hERG) potassium channel (Q12809 whole entry, looked up): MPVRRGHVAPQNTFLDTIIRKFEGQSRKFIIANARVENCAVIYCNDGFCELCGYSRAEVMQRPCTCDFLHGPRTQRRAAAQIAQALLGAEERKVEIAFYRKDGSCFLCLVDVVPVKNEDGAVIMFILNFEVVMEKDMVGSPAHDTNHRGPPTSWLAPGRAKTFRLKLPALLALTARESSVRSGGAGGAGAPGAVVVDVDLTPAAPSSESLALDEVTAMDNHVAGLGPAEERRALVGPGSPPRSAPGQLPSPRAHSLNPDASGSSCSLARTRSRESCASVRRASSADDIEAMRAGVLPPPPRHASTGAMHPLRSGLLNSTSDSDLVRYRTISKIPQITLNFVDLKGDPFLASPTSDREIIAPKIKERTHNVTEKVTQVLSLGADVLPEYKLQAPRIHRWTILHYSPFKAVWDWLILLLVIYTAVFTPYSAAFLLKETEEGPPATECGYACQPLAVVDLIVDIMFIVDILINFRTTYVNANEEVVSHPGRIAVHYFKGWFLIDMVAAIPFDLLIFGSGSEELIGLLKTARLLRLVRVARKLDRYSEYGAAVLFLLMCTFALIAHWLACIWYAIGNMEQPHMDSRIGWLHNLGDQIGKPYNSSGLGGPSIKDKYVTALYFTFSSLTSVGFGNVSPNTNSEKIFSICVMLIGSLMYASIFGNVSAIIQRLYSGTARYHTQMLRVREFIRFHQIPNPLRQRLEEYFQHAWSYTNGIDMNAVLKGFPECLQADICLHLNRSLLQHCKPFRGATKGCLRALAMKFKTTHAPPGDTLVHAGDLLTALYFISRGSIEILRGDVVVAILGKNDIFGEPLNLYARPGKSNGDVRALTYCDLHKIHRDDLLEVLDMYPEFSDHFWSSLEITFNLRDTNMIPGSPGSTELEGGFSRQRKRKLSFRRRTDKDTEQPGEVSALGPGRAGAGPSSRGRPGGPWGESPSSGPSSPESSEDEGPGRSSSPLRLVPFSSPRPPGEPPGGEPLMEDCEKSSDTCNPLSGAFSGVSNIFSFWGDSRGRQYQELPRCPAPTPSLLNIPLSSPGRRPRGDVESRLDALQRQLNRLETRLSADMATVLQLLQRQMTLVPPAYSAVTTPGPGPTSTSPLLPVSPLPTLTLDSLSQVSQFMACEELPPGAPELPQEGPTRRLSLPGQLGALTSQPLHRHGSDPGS

Row | Compound | hERG current change (%, negative = inhibition) at 10uM [%]
1 | COc1ccccc1-c1nnc(NC(=O)C(C)Sc2nncn2C)s1 (stereo not drawn) | -1.37
2 | N#C/C(=C/c1ccc2c(c1)OCO2)C(=O)Nc1ccc(O)cc1 | -0.516
3 | CCOC(=O)c1cc(CC)sc1NC(=O)Cc1ccccc1 | 25.9
4 | Cc1ccc(S(=O)(=O)N(C)Cc2nc(-c3ccc(Br)cc3)no2)cc1 | 4.12
5 | O=C(NCCc1ccccc1)c1ccc2c(c1)OCCCO2 | 17.4
6 | CCCCOc1ccc(C(=O)N(CC)CC(=O)NCc2cccs2)cc1 | -19.1
7 | Nc1nonc1C(=O)NCCNC(=O)c1cccs1 | -58.7
8 | CSc1ccccc1C(=O)NC1CCCN(Cc2ccccc2F)C1 (stereo not drawn) | -11.5
9 | CCN(CC)CCn1c(SCC(=O)NCc2ccco2)nc2c(sc3ccccc32)c1=O | -68.2
10 | CCC1Oc2ccc(C)cc2N(CC(=O)NC2CCCCC2)C1=O (stereo not drawn) | 5.8
11 | Cn1c(SCCOc2ccc(F)cc2)nnc1-c1ccncc1 | -44.4
12 | Cc1cc(C(=O)Nc2ncn[nH]2)ccc1[N+](=O)[O-] | 26.3
13 | O=C(NCCCN1CCOCC1)c1ccc2nc(Cc3cccc(Cl)c3)oc2c1 | -7.7
14 | Fc1ccc(C2c3[nH]c4ccccc4c3CCN2CCCn2cccn2)cc1 (stereo not drawn) | -70.1
15 | CC(CNC(=O)c1ccccc1[N+](=O)[O-])NC(=O)c1ccccc1[N+](=O)[O-] (stereo not drawn) | 1.57
16 | O=C(NCc1ccc(F)cc1)c1ccc(N2CCOCC2)c([N+](=O)[O-])c1 | -39.6
17 | O=C(COC(=O)c1cccc2ccccc12)Nc1cccnc1Cl | 0.703
18 | COc1ccc(/C=C/CN2CCN(Cc3ccccc3)C(CCO)C2)cc1 (stereo not drawn) | -51.9
19 | O=C1CCCC(=O)C1=C1SCCCS1 | -5.96
20 | CCc1cccc2c(C(=S)N3CCCC3)c[nH]c12 | 8.97
21 | Cc1cc(C(F)(F)F)nn1C(=O)c1cccnc1Cl | -5.15

Row | Compound | hERG current change (%, negative = inhibition) at 10uM [%]
22 | CCN1CCN(Cc2nc(N)nc(Nc3ccc(C)c(C)c3)n2)CC1 | -65.8
23 | CCOC(=O)C(=O)Nc1ccc(S(=O)(=O)N2CCOCC2)cc1OC | 4.78
24 | Cc1ccccc1NC(=O)Nc1ccc2c(c1)CCC2 | 24.4
25 | CCOC(=O)C1(CCOC)CCN(C(C)CCc2ccc(OC)cc2)CC1 (stereo not drawn) | -71.1
26 | CNc1c(NS(=O)(=O)c2ccc(F)c(Cl)c2)c(=O)oc2ccccc12 | 3.54
27 | COc1ccc(S(=O)(=O)NCC(=O)N(CC(=O)NCc2ccco2)Cc2ccc(F)cc2)cc1 | 1.94
28 | C/C(=N\N1CCN(Cc2ccccc2)CC1)c1ccco1 | -1.45
29 | C=CCn1c(COc2cccc(C)c2)nnc1SCn1nnc2ccccc2c1=O | -5.37
30 | CCOC(=O)c1c(C)n(C)c2ccc(O)c(CN3CCC(C)CC3)c12 | -23.2
31 | Cc1cccc(N2CCN(CC(=O)N(C3CCCC3)C3CCS(=O)(=O)C3)CC2)c1C (stereo not drawn) | -13.3
32 | O=C(CSc1ccc(Cl)cc1)Nc1ccc(N2CCN(c3ccccc3)CC2)c(F)c1 | 24.9
33 | COc1ccc(-n2c(Cc3cccn3C)nnc2SCC(=O)N2CCCc3ccccc32)cc1 | -13.9
34 | CC(=O)Nc1ccc(NC(=O)C(C)OC(=O)CCC(=O)c2ccc(F)cc2)cc1 (stereo not drawn) | -7.13
35 | COc1ccc(C(NC(=O)c2cccnc2)c2cc(Cl)c3cccnc3c2O)cc1OC (stereo not drawn) | 10.5
36 | O=C(NCCN1CCOCC1)C1CC(=O)N(c2ccc(F)c(Cl)c2)C1 (stereo not drawn) | -3.45
37 | COc1ccc(/C=C/c2c([N+](=O)[O-])c(=O)n(C)c(=O)n2C)c(OC)c1OC | 13
38 | C=CCn1c(SCC(=O)Nc2c(C)n(C)n(-c3ccccc3)c2=O)nc2scc(-c3ccccc3)c2c1=O | -56
39 | CC1CCN(CCCNC(=O)c2nn(C)c3c2CS(=O)(=O)c2ccccc2-3)CC1 | -23.6
40 | Cc1ccc(C(=O)N2CCN(c3ccc([N+](=O)[O-])c(NCc4cccnc4)c3)CC2)cc1 | -59.4
41 | Nc1ccccc1-c1nnc(-c2ccccc2N)n1N | 8.38
42 | CCOc1cc(C(=O)CCC(=O)OCC(=O)Nc2ccc(C)c(S(=O)(=O)N(C)C)c2)ccc1O | -32.7

From publication PMC4336329 (PLoS ONE, 2015)
